From PubChem BioAssay (Tox21) come the findings set out here.

Molecules are shown by their SMILES. Results filed as inconclusive are left out. Active and inactive are the calls of the source. The call rests on the fitted dose curve; in most records, active means well fitted cell-killing curve with a large enough effect in the repeat runs; inconclusive means weak or mixed curves, or effect the other way; inactive means no such curve, though single readings can be large or run the other way.

The assay in a line: qHTS assay to identify small molecule agonists of the vitamin D receptor (VDR) signaling pathway - cell viability counter screen (AID 743224). Further: nearly all actives have a fitted effect of over 50% in size. The conditions noted are these: VDR-bla HEK293T viability, CellTiter-Glo luminescence, 16 h; series mostly up to 62.6 µM. From the text: U.S. Tox21 Program National Center for Advancing Translational Sciences [NCATS] NIH Chemical Genomics Center [NCGC] U.S. Environmental Protection Agency [EPA] National Institutes of Environmental Health Sciences [NIEHS] National Toxicology Program [NTP] U.S. Food and Drug Administration [FDA] Tox21 Assay Overview: The vitamin D receptor (VDR), a member of nuclear hormone receptor superfamily, plays a critical role in calcium homeostasis and bone metabolism. It is also involved in cell differentiation and growth, and thrombogenicity. […] The cytotoxicity of the Tox21 compound library against the VDR-bla cell line was tested in parallel by measuring the cell viability using CellTiter-Glo assay (Promega, Madison, WI) in the same wells.
Tox21 Assay Protocol Summary: VDR-bla cells were dispensed at 2,000 cells/6 uL/well into black wall/clear-bottom 1536-well plates using a Multidrop Combi (Thermo Fisher Scientific, Waltham, MA) dispenser. After the assay plates were incubated at a 37C and 5% CO2 for 4 h, 23 nL of compounds dissolved in DMSO, positive controls or DMSO only was transferred to the assay plate by a Pintool station (Kalypsys, San Diego, CA). The plates were incubated at 37C and 5% CO2 for 16 h. After 1 uL of LiveBLAzerTM B/G FRET substrate was added using a Bioraptr Flying Reagent Dispenser (FRD) workstation (Beckman Coulter, Indianapolis, IN, USA), the plates were incubated at room temperature for 2 h, and fluorescence intensity was measured by an Envision plate reader (PerkinElmer, Shelton, CT). For cell viability readout that measures cytotoxicity, 3 ul/well of CellTiter-Glo reagent was added into the assay plates using a FRD. After 30 min incubation at room temperature, the luminescence intensity in the plates was measured using a ViewLux (PerkinElmer) plate reader.
(In general: Quantitative high-throughput screening tests each substance at several concentrations.)
Consider `CC(=O)c1ccc(Cl)c(Cl)c1Cl`, for which the call was inactive. As for `CCCCCCCCCCCCSCCOCCO`, the entry is “inactive”; as for `CCCc1nc(C)c2c(=O)[nH]c(-c3cc(S(=O)(=O)N4CCN(CC)CC4)ccc3OCC)nn12`, “inactive”.

As to `O=C(OC1C[C@H]2CC[C@@H](C1)[N+]21CCCC1)C(O)(c1ccccc1)c1ccccc1` (stereo not given in full), the compound was classed as inactive.

With `CCCCCC1CCC(=O)O1` (stereo not given), the call was inactive.

As to `O=C1c2ccccc2C(=O)c2c1ccc(O)c2O`, the call was inactive. Consider `C=C(C)C(=O)OCCCCCCCCCCOC(=O)C(=C)C`, for which the compound was classed as inactive.

Take `O=Cc1ccc(Cl)c([N+](=O)[O-])c1`: the compound was called inactive. As for `CCc1ccc(C(=O)C(C)CN2CCCCC2)cc1` (stereo not given), the entry is “inactive”; as for `Cc1cc(C)c(C)c(O)c1`, “inactive”; as for `O=[N+]([O-])c1ccc(Cl)cc1Cl`, “inactive”. `COc1ccc(/C(C)=C/C(=O)O)c(OC)c1`: the compound was classed as inactive. As for `CO[C@@H]1COCC[C@@H]1N[C@@H]1CC[C@@](C(=O)N2CCc3ncc(C(F)(F)F)cc3C2)(C(C)C)C1`, the entry is “inactive”; as for `Cc1cc(C)n(CO)n1`, “inactive”; as for `O=C1CCCN1CCO`, “inactive”. As for `CC(C)CCCCCCCOC(=O)c1ccc(C(=O)OCCCCCCCC(C)C)c(C(=O)OCCCCCCCC(C)C)c1`, the entry is “inactive”; as for `CCOCCn1c(N2CCCN(C)CC2)nc2ccccc21`, “inactive”; as for `CC/C=C/CCO`, “inactive”. As for `c1ccc(CCNc2nc(-c3ccccc3)cs2)cc1`, the entry is “inactive”; as for `Nc1cccc2c(=O)[nH][nH]c(=O)c12`, “inactive”. Turning to `CC(C)=CCC/C(C)=C/C=N/O`, the outcome was inactive.

With `C1CCN(CN2CCCCC2)CC1`, the compound was called inactive. As for `CCCC1CCOC(C)S1` (stereo not given), the entry is “inactive”; as for `CCOC(=O)CC(O)(CC(=O)OCC)C(=O)OCC`, “inactive”; as for `O=C(O)c1ccccc1-n1cc(C(=O)O)c(=O)c2cc(Nc3c(F)cc(F)cc3Cl)c(Cl)cc21`, “inactive”. As for `C/C(=C\C(C)CC(C)CC(C)C)C1CC(=O)OC1=O` (stereo not given), the entry is “inactive”; as for `CCCCCCOC(=O)c1ccccc1`, “inactive”; as for `CC(C)(C)N`, “inactive”. As for `CC(C)Cc1nccs1`, the entry is “inactive”.

On to `COc1ccc(/C=C/c2cc(OC)cc(=O)o2)cc1`, for which the compound was classed as inactive. As for `O=C(N[C@@H](Cc1ccccc1)[C@@H](O)C(=O)N1C[C@@H](O)[C@@H](O)C1)c1cc2cc(Cl)ccc2[nH]1`, the entry is “inactive”. As for `CC[C@H](NC(C)C)[C@H](O)c1ccc(O)c2[nH]c(=O)ccc12`, the entry is “inactive”; as for `COC(=O)C(C)(C)C`, “inactive”; as for `CCC(CC)C(=O)O`, “inactive”. As for `CC(CC(C#N)(c1ccccc1)C(C)C)N(C)C` (stereo not given), the entry is “inactive”; as for `FC(F)(Cl)C(F)(Cl)Cl`, “inactive”; as for `Cc1c(Cl)cccc1Nc1ccccc1C(=O)O`, “inactive”. On to `CC(O)CN` (stereo not given), for which the call was inactive. As for `CCCCCCC/C=C/C=O`, the entry is “inactive”; as for `CCCCCCCCCCCC(=O)OCC`, “inactive”.
